According to PubChem BioAssay (NCATS):
Where “and” joins values, the source holds several entries; their conditions need not be identical. Equal entries are not always repeated. Inconclusive results are not listed. Calls of active or inactive are those of the source. Unless noted, calls follow the shape of the dose curve; as a rule, active = well fitted curve in the direction sought with a large enough effect; inconclusive = small, poorly fitted or top-dose-only effect, or another doubt; inactive = no such curve, though single readings can be large; an effect the other way counts as inactive or inconclusive.

What was measured:
[1] = biological target: Calcium and integrin-binding protein 1 (Homo sapiens) (UniProt Q99828); test: Primary qHTS for Identification of Calcium Integrin Binding Protein 1 (CIB1) Competitor (AID 1508620);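 also: GST tagged CIB1 binding a fluorescein labelled alphaIIb integrin peptide tracer; top concentration of the series differs between compounds; % is scaled to controls: 0 for no effect and ±100 for the full control effect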
Calcium and integrin-binding protein 1 (Homo sapiens), sequence (Q99828 whole entry, looked up): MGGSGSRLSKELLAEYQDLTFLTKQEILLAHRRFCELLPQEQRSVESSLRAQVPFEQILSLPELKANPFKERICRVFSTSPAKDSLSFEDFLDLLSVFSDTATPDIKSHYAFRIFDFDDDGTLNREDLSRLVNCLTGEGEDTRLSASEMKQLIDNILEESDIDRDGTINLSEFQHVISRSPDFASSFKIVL
Summary of the method: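 Fluorescence polarization competition: GST-tagged CIB1 (1 uM final) preincubated with compound 15 min at room temperature, then FITC-labelled alphaIIb peptide (100 nM final) added. After 15 min at room temperature, polarization read at Ex 480/Em 540.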

[2] = Primary qHTS for inhibitors of nuclear receptor binding SET domain protein 2 (NSD2) in an isogenic RCH-ACV NSD2 p.E1099K mutant (9B) (AID 1645876); also: nearly all actives have a fitted effect of over 70% in size; also: potency is read from the fitted curve at half-maximal effect
[3] = biological target: Glutathione peroxidase 1 (Homo sapiens) (UniProt P07203); test: Primary qHTS Assay for Inhibitors of Recombinant Selenoprotein Glutathione Peroxidase 1 (GPX1) (AID 1845191); also: nearly all actives have a fitted effect of over 65% in size; as to activity, negative = inhibition: % is scaled to controls: 0 for no effect and ±100 for the full control effect
Glutathione peroxidase 1 (Homo sapiens), sequence (P07203 whole entry, looked up): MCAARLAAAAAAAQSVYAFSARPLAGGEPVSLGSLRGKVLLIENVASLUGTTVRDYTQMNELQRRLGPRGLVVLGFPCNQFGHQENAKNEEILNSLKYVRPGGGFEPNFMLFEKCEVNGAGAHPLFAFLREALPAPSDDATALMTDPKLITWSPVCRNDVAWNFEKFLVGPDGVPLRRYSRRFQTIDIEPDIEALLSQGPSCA
Summary of the method: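 GR-coupled assay: compounds preincubated 30 min at room temperature with GPX1, then reaction started with CHP; final 10 nM GPX1, 1 mM GSH, 0.5 mM CHP, 0.5 mM NADPH, 100 nM GR, 0.01% BSA, pH 7.5 Tris buffer. NADPH fluorescence (340/450 nm) read at 0 and 15 min.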

[4] = biological target: Luciferin 4-monooxygenase (Photinus pyralis) (UniProt P08659); test: Primary firefly luciferase (FLuc) qHTS assay for identification of artifact compounds. (AID 1845220); also: nearly all actives have a fitted effect of over 60% in size;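 as to activity change, negative = inhibition: plate controls were DMSO vehicle for no effect and no enzyme for full effect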
Summary of the method: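 Enzymatic FLuc inhibition assay: compounds pre-exposed to luciferin/ATP (10 uM each) for 15 min, then purified P. pyralis enzyme at 10 nM added. Read-out: luminescence at 5 min.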

[5] = Primary fluorescence-based thiol-reactive (MSTI) qHTS assay for identification of artifact compounds. (AID 1845221);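 also: thiol-reactive compounds lower the probe fluorescence signal; nearly all actives have a fitted effect of over 65% in size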
Summary of the method: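 Reactivity toward the thiol probe MSTI (4 uM) is scored by fluorescence at Ex/Em 525/598 nm after 1 h at room temperature. Acetyl-MSTI and MSTI define the activity scale.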

[6] = tested on: Nanoluciferase (engineered Oplophorus gracilirostris luciferase); test: Primary Nanoluciferase (NLuc) qHTS assay for identification of artifact compounds. (AID 1845222);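 also: NLuc secreted into diluted conditioned medium of S16 cells; 0% = DMSO and -100% = no enzyme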
Summary of the method: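 S16 cell supernatant NLuc, 1:55; cpds qHTS; 15 min RT dark; Nano-Glo substrate 1:100, 5 min; luminescence; Hill fit of % inhibition.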

[7] = Primary redox qHTS assay for identification of artifact compounds. (AID 1845223);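 also: 0% = DMSO and 100% = reference compound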
Summary of the method: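 Amplex Red (25 uM) and HRP (250 mU/mL) in HBSS, with compounds for 15 min, then 250 uM DTT for 30 min, room temperature, dark. Fluorescence 525/598 nm read; normalized to DMSO and 10 uM DA3003; Hill fit.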

[8] = tested on: Es-2; test: Primary qHTS to identify gynecologic anti-cancer compounds using libraries of approved drugs and bioactive compounds (AID 1345084); settings: Gynecologic cancer cell panel viability, ATPlite luminescence, 48 h; series mostly up to 57.5 µM; also: nearly all actives have a fitted effect of over 55% in size; also: potency is read from the fitted curve at half-maximal effect; as to activity change, negative = cytotoxicity: % is scaled to controls: 0 for no effect and ±100 for the full control effect
Summary of the method: (§1)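 Measured: luminescence after ATPlite addition (15 min, RT). Exposure: 48 h, 37 C, 5% CO2.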

[9] = tested on: HeLa; test: as above; settings: Gynecologic cancer cell panel viability, ATPlite luminescence, 48 h; series mostly up to 57.5 µM
Summary of the method: as §1

[10] = tested on: Hek293T; test: as above; settings: Gynecologic cancer cell panel viability, ATPlite luminescence, 48 h, control line for the selectivity index; series mostly up to 57.5 µM
Summary of the method: as §1

[11] = tested on: JEG-3; test: as above; settings: Gynecologic cancer cell panel viability, ATPlite luminescence, 48 h; series mostly up to 57.5 µM
Summary of the method: as §1

[12] = tested on: OV90; test: as above; settings: Gynecologic cancer cell panel viability, ATPlite luminescence, 48 h; series mostly up to 57.5 µM
Summary of the method: as §1

[13] = tested on: Tov112D; test: as above; settings: Gynecologic cancer cell panel viability, ATPlite luminescence, 48 h; series mostly up to 57.5 µM
Summary of the method: as §1

[14] = tested on: Zika virus NS2B-NS3 protease (linked construct); test: Primary screen NINDS Rhodamine qHTS for Zika virus inhibitors (AID 1347160); also: nearly all actives have a fitted effect of over 55% in size; as to activity change, negative = inhibition: % is scaled to controls: 0 for no effect and ±100 for the full control effect
Summary of the method: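 Purified NS2B-NS3 protease with the NS2B hydrophilic domain joined by a flexible linker (25 nM) in 10 mM Tris-HCl pH 8.0, 0.01% Tween 20, preincubated 15 min at RT with compound; Rhodamine110 peptide substrate 1.5 µM; fluorescence change over 15 min; 4-parameter Hill fit.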

[15] = Primary qHTS for inhibitors of nuclear receptor binding SET domain protein 2 (NSD2) in an RCH-ACV wild type WT cells (2C) (AID 1645877); also: nearly all actives have a fitted effect of over 70% in size; also: potency is read from the fitted curve at half-maximal effect
[16] = biological target: Phospholipid hydroperoxide glutathione peroxidase GPX4 (Homo sapiens) (UniProt P36969); test: Primary qHTS Assay for Inhibitors of Recombinant Selenoprotein Glutathione Peroxidase 4 (GPX4) (AID 1845192); settings: outcome: dose series up to 50 µM unless noted; also: nearly all actives have a fitted effect of over 65% in size
Phospholipid hydroperoxide glutathione peroxidase GPX4 (Homo sapiens), sequence (P36969 whole entry, looked up): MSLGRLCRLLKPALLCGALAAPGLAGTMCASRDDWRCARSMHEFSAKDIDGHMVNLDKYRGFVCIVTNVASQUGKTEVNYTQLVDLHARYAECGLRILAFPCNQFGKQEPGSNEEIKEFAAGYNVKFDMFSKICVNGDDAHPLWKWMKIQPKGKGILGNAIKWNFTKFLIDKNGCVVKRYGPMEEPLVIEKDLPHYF
Summary of the method: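 GR-coupled assay: recombinant GPX4 preincubated 30 min with compound at room temperature; final 200 nM GPX4, 1 mM GSH, 0.5 mM cumene hydroperoxide, 0.5 mM NADPH, 100 nM GR, 0.01% BSA, pH 7.5 Tris. NADPH fluorescence (340/450 nm) read at 0 and 15 min.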

[17] = qHTS drug screen for cell cycle checkpoint inhibitors in PARPi-resistant BRCA-mutant ovarian cancer cell lines. (AID 1963452; calls by dose curve); settings: PEO1/OlaR viability, CellTiter-Glo luminescence, 96 h, stronger effect = lower value
Summary of the method: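 PEO1, PEO4 and PEO1/OlaR ovarian cancer cells, 600 per well, exposed 96 h at 37C to a dilution series. Viability read by CellTiter-Glo luminescence, normalized to DMSO and empty wells; activity summarized as Z-AUC.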

[18] = P-glycoprotein substrates identified in KB-8-5-11 adenocarcinoma cell line, qHTS therapeutic library screen (AID 1346987); also: potency is read from the fitted curve at half-maximal effect; nearly all actives have a fitted effect of over 65% in size
Summary of the method: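 Steps: plate 500 KB-8-5-11 cells/well in DMEM + 10% FCS (colchicine removed); pin compounds in dose-response; incubate 72 h, 37 degree C, 5% CO2; add CellTiter-Glo, 5 min; read luminescence.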

C[N+]1(C)[C@@H]2CC[C@H]1CC(OC(=O)C(O)c1ccccc1)C2 (stereo not given in full)
inactive: outcome [1] | Potency [2] | Potency [3] | Potency [4] | Potency [5] | Potency [6] | Potency [7] | Potency [8] | Potency [9] | Potency [10] | Potency [11] | Potency [12] | Potency [13]

Cc1cc(C)c(NC(=O)N(Cc2ccc3c(c2)Cc2ccccc2-3)C2CCCCCC2)c(C)c1
inactive: Potency [14] | outcome [1] | Potency [2] | Potency [15] | Potency [3] | Potency [16] | Potency [4] | Potency [5] | Potency [6] | Potency [7] | Potency [8] | Potency [9] | Potency [10] | Potency [11] | Potency [12] | Potency [13]

CCOC(=O)CCC(=O)O[C@H]1[C@H](O[C@@H]2[C@@H](C)[C@H](O[C@H]3C[C@@](C)(OC)[C@@H](O)[C@H](C)O3)[C@@H](C)C(=O)O[C@H](CC)[C@@](C)(O)[C@H](O)[C@@H](C)C(=O)[C@H](C)CC2(C)O)O[C@H](C)C[C@@H]1N(C)C (stereo not given in full)
inactive: Potency [14] | outcome [1] | Potency [2] | Potency [3] | Potency [16] | Potency [4] | Potency [5] | Potency [6] | Potency [7] | Potency [8] | Potency [9] | Potency [10] | Potency [11] | Potency [12] | Potency [13]

COc1ccc(-c2c(C)c(C(=O)NN3CCCCC3)nn2-c2ccc(Cl)cc2Cl)cc1
inactive: Potency [14] | Potency [4] | Potency [5] | Potency [6] | Potency [7] | Potency [8] | Potency [9] | Potency [10] | Potency [12] | Potency [13]

C=C1C(=O)O[C@@H]2/C=C(/C)CC3C=C(C[C@H](OC(=O)/C(C)=C\C)[C@@H]12)C(=O)O3 (stereo not given in full)
active: Potency [2] 16 µM | Potency [15] 3.58 µM
inactive: Potency [14] | outcome [1] | Potency [3] | Potency [4] | Potency [6] | Potency [7] | Potency [8] | Potency [9] | Potency [11] | Potency [12] | Potency [13]

COc1cc2nc(-c3cc(F)ccc3O)nc(N[C@@H]3CNC[C@H]3C(C)(C)O)c2cc1OC
-0.378: Z-AUC ([17]; measured here: PEO1 parental Z-AUC)
-0.09: Z-AUC ([17]; measured here: PEO4 Z-AUC)
active: Potency [2] 4.59 µM and 1.48 µM | Potency [15] 4.09 µM and 1.66 µM
inactive: Potency [14] | outcome [1] | Potency [3] | Potency [16] | Potency [4] | Potency [5] | Potency [6] | Z-AUC [17] -0.315 | Potency [8] | Potency [9] | Potency [10] | Potency [11] | Potency [12] | Potency [13]

COc1ccc2c3ccnc4ccc(=O)n(c2c1)c43
active: Potency [9] 14.1 µM
inactive: Potency [14] | outcome [1] | Potency [3] | Potency [16] | Potency [4] | Potency [5] | Potency [6] | Potency [7] | Potency [11] | Potency [12]

CC(CCC1(O)OC2CC3C4CC=C5CC(O[C@@H]6O[C@H](CO)[C@@H](O[C@@H]7O[C@H](CO)[C@@H](O)[C@H](O)[C@H]7O)[C@H](O)[C@H]6O[C@@H]6O[C@@H](C)[C@H](O)[C@@H](O)[C@H]6O)CCC5(C)C4CCC3(C)C2C1C)CO[C@@H]1O[C@H](CO)[C@@H](O)[C@H](O)[C@H]1O (stereo not given in full)
inactive: Potency [14] | outcome [1] | Potency [3] | Potency [16] | activity change, negative = inhibition [4] 1.02% [at 11.6 µM] | activity change, negative = thiol reactive [5] 204% [at 11.5 µM] | activity, negative = inhibition [6] 4.58% [at 11.6 µM] | redox activity (% of DA3003) [7] 5.01% [at 11.5 µM] | activity change, negative = cytotoxicity [8] 5.5% [at 11.6 µM] | activity change, negative = cytotoxicity [9] -13.3% [at 11.6 µM] | activity change, negative = cytotoxicity [10] 1.54% [at 11.6 µM] | activity change, negative = cytotoxicity [11] -6.68% [at 11.6 µM] | activity change, negative = cytotoxicity [12] -1.03% [at 11.6 µM] | activity change, negative = cytotoxicity [13] 7.99% [at 11.6 µM]

C=C1C(=O)O[C@@H]2[C@H]1[C@H](O)C[C@]1(C)[C@@H](O)CC=C(C)[C@@H]21
inactive: Potency [14] | Potency [3] | Potency [16] | Potency [4] | Potency [5] | Potency [6] | Potency [7] | Potency [8] | Potency [9] | Potency [10] | Potency [11] | Potency [12] | Potency [13]
active: Potency [2] 11.5 µM | Potency [15] 7.28 µM

COc1cccc(NC[C@@H](O)Cn2c3ccc(Br)cc3c3cc(Br)ccc32)c1
inactive: outcome [1] | Potency [3] | Potency [16] | Potency [4] | Potency [6] | Potency [7] | Potency [8] | Potency [10] | Potency [11] | Potency [13]
active: Potency [18] 23.1 µM

CC(C)COc1ccc(CNC(=O)N(Cc2ccc(F)cc2)C2CCN(C)CC2)cc1
active: Potency [18] 16.4 µM | Potency [2] 20.5 µM | Potency [15] 18.3 µM
inactive: Potency [14] | outcome [1] | Potency [3] | Potency [16] | Potency [4] | Potency [5] | Potency [6] | Potency [7] | Potency [9] | Potency [10] | Potency [13]

N#Cc1ccc2c(c1)CCN(CCC1CCC(NC(=O)c3ccnc4ccccc34)CC1)C2 (stereo not given)
inactive: Potency [14] | Potency [4] | Potency [5] | Potency [6] | Potency [8] | Potency [9] | Potency [10] | Potency [11] | Potency [13]

O=C(/C=C/n1cnc(-c2cc(C(F)(F)F)cc(C(F)(F)F)c2)n1)NNc1cnccn1
active: Potency [2] 1.63 µM | Potency [15] 2.05 µM
inactive: Potency [14] | outcome [1] | Potency [3] | Potency [16] | Potency [4] | Potency [5] | Potency [6] | Potency [7] | Potency [9]
